The first assay has as its target ETFB. The assay is described as follows: pooled miR-30 sensor sort-seq; sequence = guide strand. The following applies: shRNA.
For TCCCGCTCCACTTTCAACTTGT, the sensor-assay potency score (higher = more potent) was -0.247.

TTGGCTTTCATGATGTTGGGCA showed a sensor-assay potency score (higher = more potent) of 0.503.

ACACTGATCACAGAGAGCTTGG returned a sensor-assay potency score (higher = more potent) of -0.751.

Consider TCTCCTTGAGCCGCACAGCCTC, for which the sensor-assay potency score (higher = more potent) was -1.05.

On to AATCCAGCTGTCATCTGCCCTG, for which the sensor-assay potency score (higher = more potent) was -0.828.

Take TCGATCTTCTTCTTCTTGGCTT: the sensor-assay potency score (higher = more potent) was -0.249.

Sequence TCCGTGACCACACCGGTCCTGT returned a sensor-assay potency score (higher = more potent) of -1.31.

For TCGTCTCCTGGCACTGTGCAGG, the sensor-assay potency score (higher = more potent) was -1.37.

The sequence TGGAGGTCAGGTCCACACCCAG came in with a sensor-assay potency score (higher = more potent) of -1.98.

TTCATGGAGTGCTTCACACCAT showed a sensor-assay potency score (higher = more potent) of 0.145.

In turn, TTCTTGGCTTTCATGATGTTGG came in with a sensor-assay potency score (higher = more potent) of -0.962.

As for TTCTTCTTGGCTTTCATGATGT, the sensor-assay potency score (higher = more potent) is -0.521.

ATCACCTCGATCTTCTTCTTCT: the sensor-assay potency score (higher = more potent) is -0.543.

TTCTCCTTCTCTGCCAGCTTGG gave a sensor-assay potency score (higher = more potent) of -1.27.

Turning to TCGGTCTGCACCCATGGCCAGG, the sensor-assay potency score (higher = more potent) was -1.71.

Sequence TTGATCACCTCGATCTTCTTCT registered a sensor-assay potency score (higher = more potent) of 0.521.

The sequence TCTGGTTACAGTCATCATCGAT returned a sensor-assay potency score (higher = more potent) of -0.57.

For the sequence AAGCGTTCTGCTTCTGCTGGGG, the sensor-assay potency score (higher = more potent) was -0.0454.

AAGAAATCCAGCTGTCATCTGC: the sensor-assay potency score (higher = more potent) stood at 0.386.

TTTCAACTTGTCCCCCTCCAGC: the sensor-assay potency score (higher = more potent) was -1.21.

Sequence TTGGGCAGCGTGGCGTAGCGGG registered a sensor-assay potency score (higher = more potent) of -1.13.

As to ACAGTCATCATCGATGGCCTGT, the sensor-assay potency score (higher = more potent) is -0.63.

The next assay concerns the target ETS1. Described as above. The following applies: shRNA.
TTCTGCAAGGTGTCTGTCTGGA returned a sensor-assay potency score (higher = more potent) of 0.532.

Sequence TTTGATAGCAAAGTAGTCATTC had a sensor-assay potency score (higher = more potent) of -0.303.

On to TAGCTAATGAAGTAATCCGAGG, for which the sensor-assay potency score (higher = more potent) was -1.48.

TTGATATGGTTTCACATCCTCT registered a sensor-assay potency score (higher = more potent) of -1.06.

Sequence TATGCTTTCAAAAGAGTCCTGG returned a sensor-assay potency score (higher = more potent) of 0.343.

TGAAAGTAGCTTTTAATGCTTG returned a sensor-assay potency score (higher = more potent) of -0.0896.

With TTCTTTAGTGAAACCACTGAAA, the sensor-assay potency score (higher = more potent) was -0.218.

For ATAGCTAATGAAGTAATCCGAG, the sensor-assay potency score (higher = more potent) was -0.147.

TTTTCCGTCTTGATGATGGTGA had a sensor-assay potency score (higher = more potent) of -0.268.

TTGTTTGATAGCAAAGTAGTCA registered a sensor-assay potency score (higher = more potent) of -0.385.

Consider TTTCACATCCTCTTTCTGCAGG, for which the sensor-assay potency score (higher = more potent) was -0.259.

Sequence ATCTGCACATTCCATATCCGGG yielded a sensor-assay potency score (higher = more potent) of -1.42.

Sequence TAGAGTGATAGGTAAATAGTTC displayed a sensor-assay potency score (higher = more potent) of -0.916.

Sequence TTTCTTTGCTGCTTGGAGTTAA displayed a sensor-assay potency score (higher = more potent) of -0.637.

For TAGTCCTCTGAGTCGAAGCTGT, the sensor-assay potency score (higher = more potent) is -0.809.

Turning to TAACTTGATATGGTTTCACATC, the sensor-assay potency score (higher = more potent) is -1.41.

In the case of TTTATCAGTGAGTAATTCCAGA, the sensor-assay potency score (higher = more potent) is -0.449.

Take TTTTGTCGTAATAGTAGCGTAG: the sensor-assay potency score (higher = more potent) was -0.397.
Note: reference of the scale not given here.
